Screening results: PubChem, National Center for Advancing Translational Sciences (NCATS)
This is a sample that favours compounds with a hit; in the whole collection about 7.5% have one here.
FLuc counter – counter-screen for miR-21 project: firefly luciferase inhibitors or activators; 360,000 compounds, 6.9% hits; purified FLuc, Km substrates, luminescence inhibition; Potency, µM (series often up to 57.5 µM), most hits filed as inhibitors; note: nearly all actives have a fitted effect of over 55% in size
Target sequence (P08659 whole entry, looked up): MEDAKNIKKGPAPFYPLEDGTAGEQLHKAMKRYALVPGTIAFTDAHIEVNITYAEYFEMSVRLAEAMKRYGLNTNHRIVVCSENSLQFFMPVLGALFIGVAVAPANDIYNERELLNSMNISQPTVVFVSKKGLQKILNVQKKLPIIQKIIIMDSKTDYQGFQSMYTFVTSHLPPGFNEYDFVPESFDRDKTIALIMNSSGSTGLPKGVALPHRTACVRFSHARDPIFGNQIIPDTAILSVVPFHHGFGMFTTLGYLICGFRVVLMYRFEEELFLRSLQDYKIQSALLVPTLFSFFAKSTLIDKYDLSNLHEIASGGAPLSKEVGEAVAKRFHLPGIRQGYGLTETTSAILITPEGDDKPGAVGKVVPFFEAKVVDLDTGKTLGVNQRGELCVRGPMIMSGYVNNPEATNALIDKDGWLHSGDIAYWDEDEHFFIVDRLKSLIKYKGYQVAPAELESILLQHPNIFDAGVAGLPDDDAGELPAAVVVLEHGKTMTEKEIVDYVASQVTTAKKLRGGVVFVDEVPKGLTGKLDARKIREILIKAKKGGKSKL
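Purified P. pyralis luciferase, 10 nM final, with Km-level 10 uM D-luciferin and 10 uM ATP in 50 mM Tris acetate pH 7.5, 10 mM Mg acetate, 0.01% Tween-20, 0.05% BSA; 6-point qHTS titration about 60 µM downward; luminescence read.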
ELG1 genotoxic – induces genotoxicity in HEK293T cells with luciferase-tagged ELG1 | HEK293T ELG1-luciferase reporter, luminescence, 16 h | Potency, µM (top dose mostly 46 µM), hits mostly activators | 330,000 compounds, 1.3% hits; note: nearly all actives have a fitted effect of over 60% in size
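DMSO vehicle served as control against compound-treated ELG1-luciferase HEK293T cells; exposure lasted 16 hr at 37 °C and 5% CO2, followed by ONE-Glo luminescence detection after 30 min.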
SMN2 splice up – increases expression of the SMN2 splice variant; HEK293 SMN2-luciferase splicing reporter, luminescence, 30-36 h; 210,000 compounds, 2.8% hits; Potency, µM (top dose mostly 46.1 µM), hits mostly activators; note: nearly all actives have a fitted effect of over 55% in size
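qHTS luciferase splicing reporter: luminescence rises when SMN2 exon 7 is included in transfected HEK293 cells. Compound exposure lasted 30-36 h at 37C, with 4.5 mM final sodium butyrate as control, followed by a ONE-Glo read.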
Rab9 promoter act – activates the Rab9 promoter; Huh7 Rab9 promoter-luciferase reporter, luminescence, 24 h; Potency, µM (doses to about 9.22 µM), actives largely listed as activators; 320,000 compounds, 2.8% hits; AID 485297; note: nearly all actives have a fitted effect of over 60% in size
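Stable Rab9-luc Huh7, 1500 cells/well, 2 h settle; cmpd in DMSO, 24 h, 37 °C/5% CO2; luciferase reagent 10 min RT; luminescence.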
NPC1 promoter act – activates the NPC1 promoter; Huh7 NPC1 promoter luciferase reporter, 24 h; Potency, µM (doses to about 9.22 µM), usual class: activators; 320,000 compounds, 2.4% hits; note: nearly all actives have a fitted effect of over 60% in size
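Luminescence from an NPC1 promoter-driven luciferase reporter in stably transfected Huh7 cells was measured after 24 h compound treatment at 37 °C, followed by 10 min ambient incubation with luciferase detection reagent.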
A number is an active result; n = inactive; u = inconclusive; x = not tested or not shown; ! = a repeat was not active; [ ] = another dose, or the depositor's remark. Calls come from the whole dose curve; as a rule, active = well fitted curve in the direction sought with a large enough effect; inconclusive = small, poorly fitted or top-dose-only effect, or another doubt; inactive = no such curve, though single readings can be large; an effect the other way counts as inactive or inconclusive.

SMILES	FLuc counter	ELG1 genotoxic	SMN2 splice up	Rab9 promoter act	NPC1 promoter act
NCOC(=O)Cc1ccc(Br)cc1	x	x	n[9.22 µM]	x	x
CCC(=O)Nc1ccc(NC(=O)/C=C/c2ccc(Cl)cc2)cc1	n	n	x	n	n
Cn1sc(NC(=O)c2ccccc2Cl)nc1=O	19µM	n	u	n	n
O=C(NCCCCc1ccccc1)c1ccccc1F	u	n	x	n	n
O=C(CSc1nnc2[nH]c(=O)cc(-c3ccccc3)n12)Nc1ccccc1C(F)(F)F	2.69µM	x	x	x	x
Cc1ccc(-c2nn[nH]n2)cc1Cl	17µM	n	x	n	n
Cc1ccc(/C=C2\OC(=O)c3ccccc32)cc1	1.07µM	u	u	n	n
Clc1ccc(-c2cn3cc(Cc4ccccc4)sc3n2)cc1	0.24µM	x	5.6µM	x	x
Cc1cc(Nc2ccccc2)nn1C(=O)c1ccc(Cl)cc1	9.5µM	u	n	n	n
O=C(COC(=O)CCOc1ccccc1)Nc1ccc(Cl)cn1	n	n	n	n	n
C(=C\c1ccccc1)/C=N/Nc1nc2ccccc2[nH]1	3.8µM	18µM	x	4.5µM	3.2µM
N#Cc1nc(-c2ccc(Cl)cc2)oc1NCC1CCCO1 (configuration not stated)	21µM	u	u	u	n
CN(C)c1ccc(NC(=O)Cn2c(SCc3ccccc3F)nc3cccnc32)cc1	n	x	x	x	x
COc1ccc(OC)c(-c2csc(NC(=O)Cc3ccccc3)n2)c1	11µM	n	x	n	n
CC(C)n1c(O)c(N=NC(=O)Cn2ccc(C(F)(F)F)n2)c2ccccc21	n	n	n	n	n
COc1ccc(NC(=O)Nc2ccc3oc(C)nc3c2)cc1	12µM	u	x	u	n
COCCNC(=O)C1CCCN(S(=O)(=O)c2ccc3c(ccn3C)c2)C1 (configuration not stated)	n	x	x	x	x
CC(C)c1ccc(-c2nnn(CC(=O)N3CCCCC3)n2)cc1	u	n	x	n	n
COc1ccc2nc(SCC(=O)c3ccco3)[nH]c2c1	5.36µM	u	u	1.78µM	2.24µM
O=C(Cc1ccccc1)Nc1nccs1	n	n	x	n	n
COC(=O)c1sc(NC(=S)NC(=O)c2ccc(F)cc2)nc1C	n	n	n	u	n
O=C(O)/C=C/C(=O)Nc1ccc(OCc2ccccc2)cc1	u	n	x	n	n
COc1cccc(C(=O)O/N=C(\N)c2ccncc2)c1OC	u	u	n	n	n
CC1Cc2ccccc2N1S(=O)(=O)c1cccc(C(=O)NCCCn2ccnc2)c1 (configuration not stated)	n	n	x	n	n
O=C(Nc1nccs1)c1ccc2ccccc2n1	3.4µM	u	x	u	4µM
SMILES	FLuc counter	ELG1 genotoxic	SMN2 splice up	Rab9 promoter act	NPC1 promoter act
Cc1cc(C(=O)Nc2nc3ccc(Cl)cc3s2)nn1C	2.1µM	u	x	0.63µM	1.4µM
O=C(N/N=C/c1ccc(Cl)cc1)c1cc(-c2cccnc2)nc2ccccc12	n	n	n	n	n
Cc1cc(C)c(C(=O)/C=C/c2ccc3c(c2)OCO3)c(=O)[nH]1	n	n	x	n	n
CC(C)(C)c1cc(OC(=O)c2ccccc2F)ccc1O	27µM	n	x	n	n
Cc1oc(-c2ccccc2)nc1Cn1c(=O)cc(-c2ccccc2)c2c(C)nn(C)c21	n	x	x	x	x
Cc1nc2cnc(N(C)C)nc2n(C)c1=O	x	x	n	x	x
CC1CCN(C(=O)CSc2nc(-c3ccc(C(C)C)cc3)no2)CC1	3.38µM	x	x	x	x
O=C1C(Cl)=C(NC2CCCCC2)C(=O)N1c1ccc(Cl)cc1	4.8µM	u	u	n	n
COCC(C)NC(=O)CSc1nc2ccccc2n1CCc1ccccc1 (configuration not stated)	n	n	x	n	n
COc1ccc(C(=O)C2CCN(C(=O)c3ccc(C)cc3)CC2)cc1	n	n	x	n	n
CCOC(=O)c1c(C)oc2nc(C)nc(N3CCN(c4cccc(C(F)(F)F)c4)CC3)c12	n	x	x	x	x
O=C1/C(=C/N(C(=O)c2ccco2)c2ccc(Br)cc2)Sc2ccccc21	0.34µM	12µM	x	u	u
C/C(=N/NC(=O)c1ccc2c(c1)OCO2)c1ccc(Br)s1	n	u	x	3.5µM	u
CCOC(=O)c1c(C)[nH]c(CCC(=O)Nc2cc(C)ccc2OC)c1C	n	x	x	x	x
CCC(=O)Nc1cccc(NC(=S)NC(=O)c2ccccc2C)c1	15µM	n	n	u	u
COc1ccc2cc3cc(C(=O)N4CCN(C5CCCCC5)CC4)oc3nc2c1	n	n	x	n	n
COc1ccc(NC(=O)c2cc3ccccc3oc2=O)c(OC)c1	u	u	x	2.82µM	2.82µM
CCOC(=O)/C(C(C)=O)=C1/OC(=O)c2ccccc21	n	n	n	n	n
COc1ccc2cc(C3(C)NC(=O)N(CC(=O)NCC(F)(F)F)C3=O)ccc2c1 (configuration not stated)	n	n	x	n[1.84 µM]	n
COc1cccc(C(=O)Nc2ccc(C(F)(F)F)n(C)c2=O)c1	6µM	u	x	2.8µM	2.8µM
Cc1nn(-c2ccccn2)c(C)c1Oc1ccccc1O	n	n	n	n	n
O=C(CSc1nnc(NC(=O)c2cccc(F)c2)s1)NC1CC1	15.1µM	n	x	n	n
C[C@H]1CC2C3CCC4=CC(=O)C=C[C@]4(C)[C@@]3(Cl)[C@@H](O)C[C@]2(C)[C@@]1(O)C(=O)CO (some centres not stated)	x	x	x	n	n
CCN(CC)Cc1c(O)ccc2c1O/C(=C\C=C\c1ccccc1)C2=O	12µM	n	x	n	n
O=C(O)c1ccccc1-c1ccccc1C(=O)NCCCO	n	n	n	n	n
SMILES	FLuc counter	ELG1 genotoxic	SMN2 splice up	Rab9 promoter act	NPC1 promoter act
O=C(Nc1ccccc1Cl)c1ccccc1	n	u	n	n	n
O=C(Nc1nc2ccc(Cl)cc2s1)c1ccc(Br)o1	2.4µM	u	11µM	1.1µM	3.5µM
COCCN=C1NN=C(c2ccc(C)c([N+](=O)[O-])c2)CS1	15.1µM	18.3µM	11.2µM	4.47µM	2.82µM
Cc1ccc(NCC(=O)Nc2ccc(Br)cc2)cc1F	n	n	x	n	n
CC1CCCCN1c1csc2ccc(F)cc2c1=O (configuration not stated)	7.6µM	x	x	x	x
Cc1ccc(NC(=O)NCc2cccn2C)cc1C	u	u	x	u	4µM
Cc1ccc(CNC(=O)Nc2ccccc2)n1C	19µM	n	x	n	n
COC(=O)[C@@H](NC(=O)N1CCc2nc(COc3ccccc3)c3c(c2C1)CO[C@@H](C)C3)C(C)C	x	x	n[9.22 µM]	x	x
O=C(NC1CC1)c1sc2ccccc2c1Cl	15µM	u	x	u	u
O=C(Nc1nnc(C2CCCCC2)s1)c1ccco1	u	u	u	2µM	4µM
Cc1cccc(-c2cc3c(nn2)-c2ccccc2C3=O)c1	0.76µM	u	10µM	3.5µM	2.2µM
O=C(CCc1ccc(S(=O)(=O)N2CCOCC2)cc1)OCc1nc2ccccc2s1	21µM	u	n	n	n
